According to PubChem BioAssay (NCI):
The panel holds about 83,000 compounds, 20% with a hit somewhere; the sample as a whole holds those more often.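 Results are percent growth after 48 hours of single-concentration exposure. 100 means growth as in untreated cells, lower positive values show inhibition; negative values down to -100 show cell death.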 Unmarked numbers belong to inactive results. Calls of active or inactive are those of the source. The calls were made as follows: active = growth percent below 10; inactive = the rest.

Assays:
Experiment in all cases: NCI-60 one-dose screen, 48 h (100 = growth as untreated, 0 = no growth, -100 = all killed)
Details in all cases: 10 µM
DU-145 prostate = test system: DU-145 prostate
K-562 leukemia = test system: K-562 leukemia
MDA-MB-231 breast = test system: MDA-MB-231 breast
RXF 393 renal = test system: RXF 393 renal
SF-268 CNS = test system: SF-268 CNS
SF-295 CNS = test system: SF-295 CNS
SF-539 CNS = test system: SF-539 CNS
UACC-257 melanoma = test system: UACC-257 melanoma
M14 melanoma = test system: M14 melanoma

| SMILES | growth (DU-145 prostate) | growth (K-562 leukemia) | growth (MDA-MB-231 breast) | growth (RXF 393 renal) | growth (SF-268 CNS) | growth (SF-295 CNS) | growth (SF-539 CNS) | growth (UACC-257 melanoma) | growth (M14 melanoma) |
| --- | --- | --- | --- | --- | --- | --- | --- | --- | --- |
| Nc1c(C(=O)Nc2ccccc2F)sc2nc3c(cc12)C(=O)CCC3 | 8.4% (active) | 26.3% | 48.9% | 9.63% (active) | 54.9% | 3.17% (active) | 10.5% | 66.9% | 19.2% |
| COc1cc(/C=C/C(=O)c2cc(-c3ccccc3)ccc2O)cc(OC)c1OC | 91% | 34% | 71% | 97.8% | 83.2% | 74.6% | 80.2% | 69.9% | 96.7% |
| CCN(CC)CC(O)Cc1ccc(OC)cc1 (stereo not given) | 115% | 101% | 105% | 106% | 114% | 109% | 97.4% | 113% | 116% |
| Cn1c(=O)c2[nH]c(C(O)c3ccc(Cl)cc3)nc2n(C)c1=O (stereo not given) | 104% | 113% | 100% | 120% | 104% | 104% | 105% | 97.7% | 90.6% |
| O=CNc1c(Cl)cc2c(c1Cl)Cc1cc([N+](=O)[O-])ccc1-2 | 79.1% | 16.4% | 63.6% | 96.9% | 78.8% | 77.3% | 67.9% | 72.6% | 28.7% |
| CC[C@@]1(C(N)=O)CC2C=CC1C2 (stereo not given in full) | 113% | 92.6% | 109% | 112% | 119% | 110% | 111% | 118% | 102% |
| O=[N+]([O-])c1ccc2c(c1)Cc1cc(I)ccc1-2 | 116% | 95.6% | 102% | 101% | 103% | 82.5% | 116% | 108% | 101% |
| C[C@]12CC[C@H]3[C@@H](CCC4=CC(=O)CC[C@@]43C)[C@@H]1CC[C@@H]2c1csc(N)n1 | 78.2% | 26% | 66.8% | 76.8% | 89.6% | 50.3% | 81% | 49.6% | 61% |
| CC1(C)CC(OCCCC[P+](c2ccccc2)(c2ccccc2)c2ccccc2)CC(C)(C)N1O | 5.39% (active) | -53.4% (active) | -25.7% (active) | -38.1% (active) | 3.46% (active) | -56% (active) | 12% | -40.6% (active) | 8.8% (active) |
| CCOc1nc(-c2ccccc2)cc2c(O)c(C(=O)N/N=C/c3ccc(OC)cc3)[nH]c(=O)c12 | 122% | 74.4% | 126% | 6.86% (active) | 112% | 91% | 93.2% | 130% | 110% |
| COc1ccc(/C=C(\c2cc(OC)c(OC)c(OC)c2)c2nnc(-c3cccs3)o2)cc1 | 77% | 89.5% | 71.7% | 49.2% | 42% | 73.4% | 47.6% | 76.5% | 93.2% |
| CC(=O)Nc1ccc2c(c1)C(N1CC3CCC(CC3)C1)c1ccccc1-2 (stereo not given) | 109% | 58.9% | 91.6% | 81.9% | 92.7% | 101% | 97.2% | 84.1% | 102% |
| COc1cc(C2c3cc4c(cc3C(O)C(CO)C2CO)OCO4)cc(OC)c1OC (stereo not given) | 0.809% (active) | 11.3% | 41.2% | -6.08% (active) | 35.9% | -42.8% (active) | -16.4% (active) | 62% | 22.5% |
| O=C(NNC(=O)c1ccncc1)Nc1ccc([N+](=O)[O-])cc1 | 105% | 75.8% | 109% | 124% | 106% | 99.1% | 94% | 116% | 116% |
| CCOc1nc(-c2ccccc2)cc2c(O)c(C(=O)NCCCO)[nH]c(=O)c12 | 100% | 111% | 102% | 63.2% | 103% | 77.5% | 93.9% | 122% | 94.4% |
| O=C(O)c1ccccc1C(=O)c1cccc2c(F)cccc12 | 112% | 108% | 99.2% | 114% | 111% | 122% | 104% | 98.4% | 103% |
| COc1ccc(C(=O)n2nc(CC(=O)NCc3ccccc3)nc2N)cc1 | 115% | 95.7% | 96.2% | 118% | 108% | 108% | 112% | 105% | 101% |
| Cc1ccc(Cl)cc1Nc1nc(C(F)(F)F)ccc1C(=O)N/N=C/c1c(Cl)cccc1Cl | 2.91% (active) | 6.49% (active) | -12.2% (active) | -53.7% (active) | -7.33% (active) | -17.7% (active) | -17% (active) | -27.3% (active) | 11.3% |
| Cc1ccc(S(=O)(=O)Oc2ccccc2-c2ccccc2)cc1 | 34% | 15.3% | 55.9% | 28.9% | 42.5% | 8.37% (active) | 8.87% (active) | 54.4% | 6.11% (active) |
| COc1ccccc1Cn1cc2c(c1-c1ccccc1)CCc1cnoc1-2 | 51.8% | 19% | 56% | 38.3% | 37.5% | -3.81% (active) | 11% | 50% | 34.5% |
| CC1(C)CCc2cc(-c3ccn(S(=O)(=O)c4ccc(Cl)cc4)n3)ccc2O1 | 88.3% | 52.4% | 76.4% | 89% | 90.7% | 78.7% | 101% | 64.9% | 80.1% |
| COC1OC2COC(c3ccccc3)OC2C(=O)C1NC(=O)c1ccccc1 (stereo not given) | 95.6% | 127% | 94.1% | 122% | 99.1% | 88.5% | 101% | 104% | 99.8% |
| Oc1ccc(Cn2cc3c(c2-c2ccccc2)CCc2cnoc2-3)cc1 | 106% | 70% | 81.5% | 110% | 106% | 82% | 94.5% | 92.2% | 89.5% |
| Cn1c(N)c(N=Cc2ccccc2)c(=O)n(C)c1=O | 124% | 95.8% | 98.8% | 121% | 110% | 124% | 119% | 108% | 98.7% |
| COc1cc(-c2nc(-c3nnc(-c4cccnc4)o3)c3ccccn23)cc(OC)c1OC | 114% | 95.4% | 97.7% | 115% | 95.7% | 79.5% | 107% | 104% | 110% |
| CCOC(=O)c1cc2c(n1Cc1cccc(OC)c1)-c1oncc1CC2 | 48.4% | 18.5% | 52.7% | 11.2% | 44.8% | 3.54% (active) | 15.8% | 43.6% | 16.8% |
| O=[N+]([O-])c1ccc(S(=O)(=O)OCCCCOS(=O)(=O)c2ccc([N+](=O)[O-])cc2)cc1 | 107% | 94.7% | 106% | 112% | 106% | 105% | 104% | 108% | 104% |
| O=C1c2cc(Cl)ccc2-c2c(O)cc(Cl)cc21 | 98.8% | 57.2% | 79.2% | 68.8% | 86.1% | 99.1% | 80.7% | 105% | 91.8% |
| COc1ccc(Cn2cc3c(c2-c2cc(OC)c(OC)c(OC)c2)CCc2cnoc2-3)cc1N | 1.73% (active) | 15% | 19.5% | 35% | 15.4% | -16.9% (active) | 5.21% (active) | 65.9% | 6.22% (active) |
| C=CCn1ccc(=O)nc1SC | 117% | 103% | 109% | 129% | 108% | 107% | 105% | 102% | 104% |
